# From PubChem BioAssay
# Several values for one entry are separate records, joined by “and”; a condition that tells them apart may be missing. Equal values may be shown once. Activity calls are given as the source filed them.
# Assays:
# [1] = tested on: Plasmodium falciparum Sir2 (PF13_0152, Sir2A); assay: pfSir2 binders on small-molecule microarrays, primary screen, biochemical, small-molecule microarray, 635 nm fluorescence (AID 1098); details: small-molecule microarray binding, fluorescence 635 nm; higher = more signal;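 note: score merges spot fluorescence intensity with its signal-to-noise ratio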
# [2] = small-molecule microarray binders of probe aDKK1, primary screen, biochemical, biotinylated probe, 635/667 nm fluorescence (AID 1099); details: higher = more signal;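 note: score merges 667nm spot fluorescence with signal to noise across triplicate slides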
# [3] = small-molecule microarray binders of probe aCHRDL2, primary screen, biochemical, biotinylated probe, 635/667 nm fluorescence (AID 1100); details: higher = more signal
# [4] = splicing luciferase reporter signal modulators, primary screen, spliceosome inhibition project, cell-based, HEK293, splice +/- reporter (AID 1101); details: luminescence, 24 h, higher = more signal, called active from +8 up or from −8 down;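 note: HEK293 cells carrying a splicing-competent luciferase reporter gene; test concentration not given here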
# [5] = biological target: Fibroblast growth factor 10 (Homo sapiens) (UniProt O15520); assay: FGF10 binders on small-molecule microarrays, primary screen, biochemical, small-molecule microarray, 635 nm fluorescence (AID 1102); details: FGF10 binding, fluorescence 635 nm, higher = more signal
# [6] = tested on: glycogen synthase kinase-3 (GSK3A per assay name; protocol says GSK3B); assay: GSK3 binders on small-molecule microarrays, primary screen, biochemical, small-molecule microarray, 635 nm fluorescence, GSK3A (AID 1103); details: small-molecule microarray binding, fluorescence 635 nm; higher = more signal; note: the record names both GSK3A and GSK3B
# [7] = biological target: Epidermal growth factor receptor (Homo sapiens) (UniProt P00533); assay: EGFR binders on small-molecule microarrays, primary screen, biochemical, small-molecule microarray, 635 nm fluorescence (AID 1104); details: EGFR binding, higher = more signal;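 note: score merges 667 nm emission intensity with spot signal to noise over triplicate slides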
# [8] = biological target: Follistatin-related protein 3 (Homo sapiens) (UniProt O95633); assay: FSTL3 binders on small-molecule microarrays, primary screen, biochemical, small-molecule microarray, 635 nm fluorescence (AID 1105); details: FSTL3 binding, higher = more signal;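 note: score merges emission near 667 nm and signal to noise per printed spot across three slides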
# [9] = biological target: Dickkopf-related protein 1 (Homo sapiens) (UniProt O94907); assay: DKK1 binders on small-molecule microarrays, primary screen, biochemical, small-molecule microarray, 635 nm fluorescence scan (AID 1106); details: DKK1 binding, higher = more signal;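 note: score merges emission near 667 nm with signal to noise over three replicate slides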
# [10] = tested on: Inhibin beta A chain (activin A); assay: INHBA (activin A) binders on microarrays, primary screen, biochemical, small-molecule microarray, 635 nm fluorescence scan (AID 1107); details: small-molecule microarray binding, higher = more signal;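 note: mouse activin A protein probed at 4.33 µg/mL on printed slides; score merges bound-protein fluorescence near 667 nm with spot signal-to-noise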
# [11] = tested on: Human papillomavirus type 1a protein E7 (residues 44-93); assay: HPV1a E7 fragment binders on microarrays, primary screen, biochemical, small-molecule microarray, residues 44-93, 635 nm fluorescence (AID 1108); details: small-molecule microarray binding, fluorescence 635 nm; higher = more signal;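 note: E7 fragment applied at 1 µg/mL in TBST for 1 h at 4 C; score combines spot fluorescence with its signal to noise ratio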
# [12] = modulators of HCV replicon luciferase signal, primary screen, HCV replication inhibitor project, Huh7 cells, luciferase reporter (AID 1109); details: 48 h, higher = more signal;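 note: huh7 hepatoma cells harbouring a luciferase neomycin HCV replicon reporter; luciferase luminescence as measure of HCV replicon replication; test concentration not given here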
# [13] = biological target: Left-right determination factor 2 (Homo sapiens) (UniProt O00292); assay: LEFTY2 binders on small-molecule microarrays, primary screen, biochemical, small-molecule microarray, 635 nm fluorescence scan (AID 1110); details: LEFTY2 binding, higher = more signal
# [14] = biological target: Calmodulin-1 (Homo sapiens) (UniProt P0DP23); assay: CALM1 binders on microarrays, EGTA buffer, profiling panel, biochemical, small-molecule microarray, Cy5-labelled CALM1 (AID 1111); details: Cy5-CALM1 binding fluorescence, higher = more signal;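 note: labelled calmodulin applied in Tris saline Tween buffer holding calcium plus EGTA and DTT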
# [15] = biological target: Calmodulin-1 (Homo sapiens) (UniProt P0DP23); assay: calcium-bound CALM1 binders on microarrays, profiling panel, artefact control for SMM control-protein annotation, biochemical, small-molecule microarray, Cy5-labelled CALM1, plus calcium (AID 1112); details: Cy5-CALM1 binding fluorescence, higher = more signal;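 note: score merges spot fluorescence with signal to noise from triplicate slides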
# [16] = small-molecule microarray binders of probe aWnt5a, primary screen, biochemical, biotinylated probe, 635/667 nm fluorescence (AID 1113); details: higher = more signal;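 note: score merges 667 nm fluorescence intensity with signal-to-noise per printed feature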
# [17] = small-molecule microarray binders of probe aShh, primary screen, biochemical, biotinylated probe, 635/667 nm fluorescence (AID 1114); details: higher = more signal;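 note: probe is biotin-labelled aShh protein from a stem cell growth factor screen; measures binding of labelled protein to compounds printed on the slide; score merges feature fluorescence at 667 nm with signal-to-noise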
# [18] = small-molecule microarray binders of probe aNog, primary screen, biochemical, biotinylated probe, 635/667 nm fluorescence (AID 1115); details: higher = more signal;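 note: probe is biotinylated aNog protein used at 0.15 µg/mL for 1 h at 4 C; z-score combines 667 nm fluorescence of each spot with its signal to noise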
# [19] = biological target: Torsin-1A-interacting protein 1 (Homo sapiens) (UniProt Q5JTV8); assay: LAP1 binders from COS7 cell lysate, primary screen, small-molecule microarray, 635/667 nm fluorescence (AID 1116); details: COS7-hLAP1 lysate binding, 635 nm fluorescence, higher = more signal
# [20] = biological target: Alpha-bungarotoxin (Bungarus multicinctus) (UniProt P60615); assay: alpha-bungarotoxin binders on microarray, profiling panel, artefact control for SMM control protein annotation, biochemical, small-molecule microarray, Alexa647 label, 635/667 nm fluorescence (AID 1117); details: alpha-BTX-A647 binding fluorescence, higher = more signal
# Alpha-bungarotoxin (Bungarus multicinctus), sequence (P60615 whole entry, looked up): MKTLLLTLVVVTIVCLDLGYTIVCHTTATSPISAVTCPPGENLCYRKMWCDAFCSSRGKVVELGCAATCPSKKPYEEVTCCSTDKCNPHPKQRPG
# Epidermal growth factor receptor (Homo sapiens), sequence (P00533 whole entry, looked up): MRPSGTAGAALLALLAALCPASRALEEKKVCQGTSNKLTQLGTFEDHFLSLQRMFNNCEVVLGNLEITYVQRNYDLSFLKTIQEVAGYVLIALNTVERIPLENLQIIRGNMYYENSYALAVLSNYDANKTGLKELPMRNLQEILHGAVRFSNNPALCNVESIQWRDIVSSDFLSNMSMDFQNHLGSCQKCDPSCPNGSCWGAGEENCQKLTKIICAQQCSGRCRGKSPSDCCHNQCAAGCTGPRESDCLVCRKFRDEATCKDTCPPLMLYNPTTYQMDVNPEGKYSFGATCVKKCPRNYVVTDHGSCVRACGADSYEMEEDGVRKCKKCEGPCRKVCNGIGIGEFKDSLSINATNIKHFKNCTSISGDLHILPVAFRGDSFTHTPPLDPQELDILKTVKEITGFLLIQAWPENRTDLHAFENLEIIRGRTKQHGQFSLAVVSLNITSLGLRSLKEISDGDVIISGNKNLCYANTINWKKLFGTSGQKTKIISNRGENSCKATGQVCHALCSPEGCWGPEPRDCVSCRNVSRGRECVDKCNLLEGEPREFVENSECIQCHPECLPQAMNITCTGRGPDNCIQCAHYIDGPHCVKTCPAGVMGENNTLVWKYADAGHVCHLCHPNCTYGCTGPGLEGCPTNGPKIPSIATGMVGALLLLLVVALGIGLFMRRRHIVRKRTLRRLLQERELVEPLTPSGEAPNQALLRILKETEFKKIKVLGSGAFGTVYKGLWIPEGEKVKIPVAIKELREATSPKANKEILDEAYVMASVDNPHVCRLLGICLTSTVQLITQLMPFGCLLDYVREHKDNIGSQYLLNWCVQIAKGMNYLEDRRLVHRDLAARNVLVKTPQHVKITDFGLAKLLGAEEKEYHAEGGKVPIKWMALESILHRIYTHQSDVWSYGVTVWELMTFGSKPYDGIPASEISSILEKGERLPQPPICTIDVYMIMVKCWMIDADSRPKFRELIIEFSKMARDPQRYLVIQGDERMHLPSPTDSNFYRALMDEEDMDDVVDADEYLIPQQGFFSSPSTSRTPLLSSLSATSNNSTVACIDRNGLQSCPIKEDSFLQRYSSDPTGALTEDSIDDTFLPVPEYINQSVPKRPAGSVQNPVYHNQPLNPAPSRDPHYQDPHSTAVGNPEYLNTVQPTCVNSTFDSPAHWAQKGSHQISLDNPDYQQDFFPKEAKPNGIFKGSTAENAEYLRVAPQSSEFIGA
# Torsin-1A-interacting protein 1 (Homo sapiens), sequence (Q5JTV8 whole entry, looked up): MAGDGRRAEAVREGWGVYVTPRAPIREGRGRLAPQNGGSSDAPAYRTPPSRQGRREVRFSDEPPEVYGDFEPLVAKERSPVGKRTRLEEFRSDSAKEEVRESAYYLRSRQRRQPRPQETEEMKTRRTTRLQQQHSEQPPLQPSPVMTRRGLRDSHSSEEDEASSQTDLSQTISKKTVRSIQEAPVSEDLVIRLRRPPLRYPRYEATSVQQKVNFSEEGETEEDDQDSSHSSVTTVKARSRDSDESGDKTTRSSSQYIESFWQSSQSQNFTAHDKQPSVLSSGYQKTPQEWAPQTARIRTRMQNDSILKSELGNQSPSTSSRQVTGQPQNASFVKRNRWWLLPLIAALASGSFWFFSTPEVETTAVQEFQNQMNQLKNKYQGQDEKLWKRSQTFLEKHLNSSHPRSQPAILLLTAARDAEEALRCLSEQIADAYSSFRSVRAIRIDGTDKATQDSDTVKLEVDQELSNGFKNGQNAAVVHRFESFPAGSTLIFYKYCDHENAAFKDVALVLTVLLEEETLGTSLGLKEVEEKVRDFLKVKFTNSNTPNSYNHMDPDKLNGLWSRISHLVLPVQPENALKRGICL
# Fibroblast growth factor 10 (Homo sapiens), sequence (O15520 whole entry, looked up): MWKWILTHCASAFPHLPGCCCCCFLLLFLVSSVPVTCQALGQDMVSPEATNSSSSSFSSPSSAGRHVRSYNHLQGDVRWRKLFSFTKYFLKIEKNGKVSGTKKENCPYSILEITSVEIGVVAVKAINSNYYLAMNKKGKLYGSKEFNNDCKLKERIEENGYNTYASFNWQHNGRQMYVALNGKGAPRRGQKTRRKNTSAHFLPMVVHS
# Left-right determination factor 2 (Homo sapiens), sequence (O00292 whole entry, looked up): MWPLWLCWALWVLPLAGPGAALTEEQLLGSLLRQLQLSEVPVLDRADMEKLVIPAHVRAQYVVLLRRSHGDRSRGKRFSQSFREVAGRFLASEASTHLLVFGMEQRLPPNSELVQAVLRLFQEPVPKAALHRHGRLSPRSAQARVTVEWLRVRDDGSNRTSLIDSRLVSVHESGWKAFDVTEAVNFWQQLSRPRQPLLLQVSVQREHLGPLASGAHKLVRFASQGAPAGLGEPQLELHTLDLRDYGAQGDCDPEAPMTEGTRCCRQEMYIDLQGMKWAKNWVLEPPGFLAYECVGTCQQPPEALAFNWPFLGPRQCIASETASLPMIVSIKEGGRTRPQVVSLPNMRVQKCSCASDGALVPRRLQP
# Follistatin-related protein 3 (Homo sapiens), sequence (O95633 whole entry, looked up): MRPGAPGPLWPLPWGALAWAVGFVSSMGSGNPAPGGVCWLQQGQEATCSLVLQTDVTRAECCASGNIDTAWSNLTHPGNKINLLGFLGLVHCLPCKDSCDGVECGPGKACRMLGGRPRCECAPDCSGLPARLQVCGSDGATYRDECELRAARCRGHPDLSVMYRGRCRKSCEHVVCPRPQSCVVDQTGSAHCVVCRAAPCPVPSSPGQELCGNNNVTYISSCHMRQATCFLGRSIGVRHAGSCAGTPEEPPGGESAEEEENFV
# Dickkopf-related protein 1 (Homo sapiens), sequence (O94907 whole entry, looked up): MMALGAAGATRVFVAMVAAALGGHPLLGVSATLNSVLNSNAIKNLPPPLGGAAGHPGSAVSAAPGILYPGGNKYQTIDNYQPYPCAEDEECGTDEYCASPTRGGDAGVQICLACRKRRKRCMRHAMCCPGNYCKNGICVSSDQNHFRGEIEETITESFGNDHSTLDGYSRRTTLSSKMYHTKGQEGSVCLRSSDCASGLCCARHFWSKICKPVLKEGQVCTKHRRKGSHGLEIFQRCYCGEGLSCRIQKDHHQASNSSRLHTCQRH
Structure (SMILES),composite z-score [1],composite z-score [2],composite z-score [3],z-score [4],composite z-score [5],composite z-score [6],composite z-score [7],composite z-score [8],composite z-score [9],composite z-score [10],composite z-score [11],z-score [12],composite z-score [13],composite z-score [14],composite z-score [15],composite z-score [16],composite z-score [17],composite z-score [18],composite z-score [19],composite z-score [20]
CO[C@@H]1COC(=O)CC=C[C@H](C)[C@@H](NS(=O)(=O)c2ccc(C)cc2)COC(=O)CC=C[C@@H]1C,0.462 and 1.72,-0.378 and -0.3,-0.823 and -0.867,-0.338 (inactive) and -0.57 (inactive),0.819 and 0.365,0.875 and 0.415,0.858 and 0.943,1.32 and 1.4,0.597 and 1.3,-0.113 and 1.32,0.494 and -1.3,-1.06 and -1.76,0.687 and 0.845,-0.653 and -0.748,-1.02 and -1.12,-0.101 and -0.126,0.0121 and -0.156,-0.23 and -0.289,0.149 and 0.483,1.15 and -0.0808
CCCCCN1CC=CC23O[C@@H]4C=CCCOC(=O)C4[C@H]2C(=O)N(C(C)CO)[C@@H]3C1=O (stereo not given in full),1.83 and 0.878,-1.21 and 0.263,-0.532 and 0.779,0.691 (inactive) and 0.361 (inactive),0.0253 and -0.6,0.375 and -0.449,-0.655 and -0.706,0.164 and -0.32,-0.057 and -0.695,-0.131 and 0.537,0.439 and 1.12,-1.79 and 1.05,-0.151 and -0.907,-0.858 and 0.167,-0.707 and -0.806,-0.357 and -0.28,-0.223 and -0.0035,-0.789 and -0.301,-0.759 and 2.57,-0.342 and 0.335
CCOC(=O)C[C@H]1[C@H](OC(=O)c2ccccc2-c2ccccc2)[C@@H](NC(=O)Cc2ccc(OC)cc2)c2cc(OCCCO)ccc2N1C(=O)Cc1ccc(OC)cc1,0.463 and -0.568,0.659 and -0.038,0.675 and 0.58,-1.05 (inactive) and -0.311 (inactive),0.57 and -0.0746,0.348 and -0.607,-0.111 and -0.847,0.223 and -0.624,-0.215 and -0.331,0.29 and 0.764,0.361 and -0.687,-0.912 and -0.962,0.422 and -0.519,1.11 and -0.163,0.971 and -0.309,-0.0346 and -0.0107,0.412 and -0.0977,0.811 and 0.467,0.477 and 0.415,0.873 and 0.224
C=CCN(Cc1ccccc1)C(=O)C(c1cccs1)N(C(=O)/C=C\C(=O)O)c1ccc(CCO)cc1 (stereo not given),-0.14 and -0.0434,-0.141 and -0.17,0.98 and 0.85,0.203 (inactive) and 0.258 (inactive),-1.22 and -2.14,-1.23 and -1.61,-1.96 and -1.68,-1.91 and -1.88,-2.15 and -2.42,-1.76 and -3.2,-0.325 and -0.505,0.0048 and 0.875,-2.74 and -3.22,-0.729 and -1,0.204 and -0.257,-0.243 and -0.252,-0.221 and -0.138,-0.4 and -0.118,-0.648 and -0.326,-1.7 and -1.25
COC(=O)CC=C[C@@H](C)[C@@H](CO)NS(=O)(=O)c1ccc(C)cc1,0.266 and 0.348,-0.393 and -0.371,-0.591 and -0.895,0.538 (inactive) and -0.445 (inactive),0.394 and 0.774,0.635 and 0.827,0.667 and 0.395,0.505 and 1.3,0.998 and 0.71,0.0232 and -0.0806,-0.314 and 0.755,-0.465 and -0.0825,0.632 and 0.966,-0.442 and -0.343,-1.01 and -0.837,-0.0405 and -0.0994,-0.522 and 0.111,-0.0503 and 0.0287,-0.145 and 0.808,-0.309 and 0.0211
CC(C)CON=C1C[C@@H](O)[C@@H](O)[C@@H]2[C@@H]3C(=O)N(c4cccc(Oc5ccccc5)c4)C(=O)[C@@H]3CC[C@H]12,0.0512,-0.354,-0.712,-0.00485 (inactive),0.357,0.278,0.338,0.571,0.661,-0.15,0.529,0.802,0.432,0.401,-0.201,-0.0269,-0.0553,-0.5,0.357,0.162
COC(=O)[C@@]1(Cc2ccccc2)[C@H]2c3cc(C(=O)N(C)C)n(C[C@H](O)CO)c3C[C@H]2CN1C(=O)c1ccccc1,0.544 and 0.831,0.781 and 0.66,0.761 and 1.21,-2.37 (inactive) and 1.46 (inactive),-0.397 and 0.483,-0.137 and -0.227,-0.647 and 0.374,-0.397 and 0.0048,-0.907 and -0.236,0.985 and 1.1,1.13 and -0.569,-0.38 and -0.668,-0.724 and 0.396,0.205 and 2.39,0.696 and 0.624,-0.0346 and 0.0297,1.03 and 0.0469,0.373 and 1.04,2.36 and 1.1,-0.33 and 0.13
Cc1ccc(S(=O)(=O)N[C@H]2COC(=O)[C@@H](C)COC(=O)[C@H](C)NC(=O)CC=C[C@H]2C)cc1,0.163,-0.45,-0.972,0.00442 (inactive),0.752,0.393,0.554,0.804,0.881,-0.108,-0.799,-0.128,0.715,-0.82,-0.994,0.027,0.0538,-0.234,1.09,-0.458
C#CCCCON=C1C[C@@H](O)[C@@H](O)[C@@H]2[C@@H]3C(=O)N(C4CCCCC4)C(=O)[C@@H]3CC[C@H]12,0.72,0.149,-0.0642,-0.285 (inactive),0.402,0.355,0.217,0.348,0.0938,0.24,0.774,-0.147,0.16,0.974,0.244,0.454,-0.0177,-0.134,0.104,2.51
